# Assay outcomes deposited in PubChem BioAssay by National Center for Advancing Translational Sciences (NCATS).
# Most compounds without a hit are left out; they make up all but 1.5% or so of the library.
# gsp ag = qHTS for Agonist of gsp, the Etiologic Mutation Responsible for Fibrous Dysplasia/McCune-Albright Syndrome: qHTS; gsp mutant cells, cAMP HTRF, 30 min; Potency, µM (series often up to 76.9 µM), for the others: at the top dose activation (cAMP increase), most hits filed as activators; actives 0.13% (n = 340,000); active = well fitted activation curve with a large enough effect; inconclusive = small, poorly fitted or top-dose-only effect, or another doubt; inactive = no such curve, though single readings can be large or run the other way; cell line not stated here;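 note: phosphodiesterase inhibitor Ro 20-1724 added with compounds to block cAMP breakdown; potency is the fitted concentration of half-maximal effect; nearly all actives have a fitted effect of over 60% in size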
#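 Cells stably selected in G418 were plated at 2000/well, grown 16-24 hr, then given compounds in DMSO with the PDE inhibitor […] (300 uM solution added) for 30 min at 37C; cAMP was read by HTRF.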
# gsp antag = qHTS for Antagonists of gsp, the Etiologic Mutation Responsible for Fibrous Dysplasia/McCune-Albright Syndrome: qHTS; Potency, µM (series often up to 76.9 µM), for inactives: at the top dose activity change, negative = inhibition, actives largely listed as inhibitors; gsp-mutant cells, cAMP HTRF, 30 min; actives 0.4% (n = 340,000); AID 624288, 2012; calls by dose curve; cell line not stated here;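 note: intracellular cAMP measured with PDE inhibitor Ro 20-1724 present during compound exposure; potency is the fitted concentration of half-maximal effect; % is set by controls: 0 for no effect and ±100 for the full control effect; nearly all actives have a fitted effect of over 65% in size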
#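 Cells, 2000/well, grown 16–24 h in DMEM 10% FBS with 0.5 mg/ml G418, then compounds plus […] (300 uM addition stock), 30 min at 37C. cAMP read by HTRF (cAMP-d2 and anti-cAMP antibody-K in lysis buffer) after 30 min RT.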
# IDH1 R132H inh = qHTS for Inhibitors of mutant isocitrate dehydrogenase 1 (IDH1): qHTS. Isocitrate dehydrogenase [NADP] cytoplasmic (Homo sapiens), O75874. IDH1-R132H enzyme, NADPH consumption, diaphorase/resazurin fluorescence. Potency, µM (highest dose often 76.6 µM), for the others: at the highest dose activity change, negative = inhibition, actives largely listed as inhibitors. actives 0.093% (n = 390,000); note: potency is the fitted concentration of half-maximal effect; % is set by controls: 0 for no effect and ±100 for the full control effect; nearly all actives have a fitted effect of over 65% in size
# Target sequence (O75874 whole entry R132H, stated change not applied): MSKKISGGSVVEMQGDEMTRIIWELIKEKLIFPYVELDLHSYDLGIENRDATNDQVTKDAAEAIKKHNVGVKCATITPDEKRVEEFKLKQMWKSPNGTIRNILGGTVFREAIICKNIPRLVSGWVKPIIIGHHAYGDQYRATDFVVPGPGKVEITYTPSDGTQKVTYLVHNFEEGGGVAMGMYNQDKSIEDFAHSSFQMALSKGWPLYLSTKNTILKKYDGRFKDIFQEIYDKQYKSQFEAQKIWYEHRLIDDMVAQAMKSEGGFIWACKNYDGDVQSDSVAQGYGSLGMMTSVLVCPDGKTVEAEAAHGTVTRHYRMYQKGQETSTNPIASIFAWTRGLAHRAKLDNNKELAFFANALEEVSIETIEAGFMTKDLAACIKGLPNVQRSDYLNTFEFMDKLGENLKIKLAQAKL
#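 IDH1-R132H (0.5 ug/mL) preincubated 30 min with compound, then NADPH (0.016 mM) and alpha-KG (2 mM) added; 80 min at RT, pH 7.5. Remaining NADPH coupled via diaphorase/resazurin to fluorescence (540/590 nm); concentration-response curves normalized to no-enzyme control.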
# IL2 activator = qHTS of IL-2 Activators; IL-2 activation reporter assay, cell-based qHTS; stimulated with anti-CD3/CD4/CD28 beads; in transgenic mouse T cells; activation, % (series mostly up to about 46 µM); actives 0.065% (n = 360,000); in the data active = activation above about 50%; inconclusive = mostly about 30% to 49%; note: 0% is about no effect
#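 Quantitative HTS in unstimulated transgenic mouse T cells, with memory T cells as non-tolerant control and PMA/ionomycin as tolerance-bypass control. Compound pretreatment lasted 60 minutes before 18 h bead stimulation; EGFP/DsRed fluorescence read.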
# BRCA1 expr act = qHTS Assay to Identify Small Molecule Activators of BRCA1 Expression. MCF7-BRCA1-FFLuc reporter, luminescence, 48 h; response scale: scaled: vehicle 0%, 10 µM genistein 100%. Potency, µM (highest dose often 46.1 µM), for the others: top-dose activation, most hits filed as activators. actives 1.1% (n = 380,000). AID 624202, 2012; note: potency is the fitted concentration of half-maximal effect; nearly all actives have a fitted effect of over 80% in size
#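 Luminescence from a BRCA1-driven firefly luciferase in MCF7 cells was the read-out, taken 15 min after substrate addition following 48 h compound exposure at 37 °C. Data were normalized to a 10 microM genistein control and DMSO vehicle.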
# Numbers without * were called inactive; u = inconclusive; x = not tested or not shown; [ ] = another dose, or the depositor's remark. Unless noted, calls come from the whole dose curve; as a rule, active = well fitted curve in the direction sought with a large enough effect; inconclusive = small, poorly fitted or top-dose-only effect, or another doubt; inactive = no such curve, though single readings can be large; an effect the other way counts as inactive or inconclusive.
SMILES,gsp ag,gsp antag,IDH1 R132H inh,IL2 activator,BRCA1 expr act
Clc1cnc(N/N=C/c2ccncc2)c(Cl)c1,-18%,3%,-1%,0,11%
CC1CCC(NC(=O)CCNC(=O)c2ccc(Br)cc2)CC1 (configuration not stated),-2%,5%,-1%,-2,4.5µM*
COc1ccc(N2CCN(C(=O)c3cccn4c(=O)c5ccc(Cl)cc5nc34)CC2)cc1,x,x,14%,x,x
C/C(=N\Nc1nncc2ccccc12)c1ccc(C(C)(C)C)cc1,17%[15.4 µM],-13%,2%,-4,2.5µM*
COc1cc(NC(=O)Cn2c(=O)n(C(C)C)c(=O)c3oc4ccccc4c32)cc(OC)c1,x,x,3%,x,x
O=C(NCc1ccco1)c1cc2c(s1)CCCCC2,-16%,7%,0%,-2,11µM*
O=S(=O)(c1ccc(NC(=S)N2CCN(c3ccccc3F)CC2)cc1)N1CCOCC1,-3%[15.4 µM],-16%,3%,-1,-2%
Cc1ccc(OCC(=O)N2CCc3ccccc32)cc1,0%,1%,-18%,-2,u
CCc1nnc(NC(=O)c2ccc(OC)cc2)s1,3%[15.4 µM],11%,1%,0,7.1µM*
COc1ccc(O)c(C(=O)CC(=O)c2ccncc2)c1,18%,4%,0%,0,5.6µM*
O=C(CN1CCCCC1)Nc1nc(-c2ccc(F)c(F)c2)cs1,2%,-16%,2%,0,7.1µM*
O=C(Nc1scc(-c2ccc(F)cc2)c1C(=O)O)c1ccco1,-42%,u,10%,2,92%
Cc1sc(N)nc1-c1cccc([N+](=O)[O-])c1,x,x,x,x,-2%
CCOC(=O)c1ccc(Nc2nnc(C(C)(C)C)c(=O)[nH]2)cc1,2%,40µM*,5%,-3,-42%
N#Cc1cccc(NC(=O)CSc2ccc3c4c(cccc24)C(=O)c2ccccc2-3)c1,u,8%,-2%,9,-57%
CN1C(=O)N(CC(=O)N2CCN(S(=O)(=O)c3ccc4c(c3)CCC4)CC2)C(=O)C12CCCCC2,12%,10%,0%,-4,15%
Cc1ccc(S(=O)(=O)N2CCN(c3nc(N(C)c4cc(Cl)ccc4O)nc4ccccc34)CC2)cc1,x,x,x,x,4%
COc1cc2c(cc1NC(=O)CN(C)Cc1ccc(OC)c(OC)c1)oc1ccccc12,5%,40µM*,-22%,-1,-53%
O=C(NCCOc1ccccc1Cl)c1ccc2c(c1)S(=O)(=O)c1cc(Cl)ccc1C2=O,5%,-10%,-5%,-1,10%
CC1CCCCN1C(=O)CSc1nnc(-c2cccc(Cl)c2)o1 (configuration not stated),x,x,12%,x,x
COc1ccc(C(=O)Nc2cnc(NC(=O)c3cccs3)cc2C)cc1,-34%[15.4 µM],-4%,0%,1,7.1µM*
CCOC(=O)c1cc2c(nc1NC(=S)NCc1ccccc1)CCCC2,15%,-4%,-5%,-2,4.5µM*
CC(=O)N1N=C(c2ccc(C)cc2)OC1c1ccc(Br)cc1 (configuration not stated),22%[15.4 µM],-3%,0%,0,13µM*
O=C(NCCc1ccccn1)c1cc2ccccc2o1,3%[15.4 µM],2%,-3%,1,10µM*
COc1ccc(OCC(=O)N2CCN(c3cccc(Cl)c3)CC2)cc1,11%[15.4 µM],-15%,2%,0,-14%
SMILES,gsp ag,gsp antag,IDH1 R132H inh,IL2 activator,BRCA1 expr act
Cn1cccc1C(=O)C(=O)Nc1cc(Cl)cc(Cl)c1,-13%,-8%,-6%,-3,57%
Cc1nc(Nc2ccc(Cl)cc2Cl)sc1C(=O)Nc1ccccc1,-5%[15.4 µM],u,11%,-2,-79%
COc1ccc(C(=O)CN2CCN(c3ncccn3)CC2)cc1,37%,50µM*,-2%,0,1%
CC1CCN(c2ccc(C(=O)NCc3cccs3)cn2)CC1,9%,-2%,3%,0,14µM*
COc1ccc(C(=S)NC2CCCCC2)cc1,-25%,-7%,3%,0,u
COc1ccc(CN2C(=O)c3cccc4cccc(c34)C2c2nc3ccccc3[nH]2)cc1 (configuration not stated),x,x,x,4,-23%
O=C(N/N=C/c1cccs1)c1[nH]ncc1Br,u,-2%,-7%,-3,3.2µM*
O=[N+]([O-])c1ccc(O/N=[N+](\[O-])N2CCN(c3ccccc3)CC2)c([N+](=O)[O-])c1,x,x,x,x,-51%
COc1ccc2c(c1)c1nnc(SCCN3CCOCC3)nc1n2C,x,x,x,x,-12%
CN(C)c1ccc(NC(=O)c2ccc3nc[nH]c3c2)cc1,-1%,-24%,4%,1,13µM*
CCC(CC)C(=O)Nc1nnc(SCc2cc(=O)c3ccccc3[nH]2)s1,x,x,24%,x,x
COCCn1c(C)cc(C(=O)CN2C(=O)NC3(CCCCCC3)C2=O)c1C,1%,3%,-1%,-1,5.6µM*
O=C1CC(c2cccc([N+](=O)[O-])c2)c2c(ccc3ccccc23)N1 (configuration not stated),8%,40µM*,-5%,-3,-48%
CC(C)c1ccc(NC(=O)C2CC3CCC2C3)cc1 (configuration not stated),-28%,-8%,-4%,0,6.3µM*
N#C/C(=N\Nc1ccc([N+](=O)[O-])cc1)C(=N)N1CCOCC1,10%[15.4 µM],u,8%,0,u
COc1ccc(Cn2nnnc2CN(Cc2cc3ccc(C)cc3[nH]c2=O)C2CCCC2)cc1,26%,-12%,1%,55*,-56%
Cc1cc(C)n2c(NC3CCCC3)c(-c3ccc(F)cc3)nc2n1,x,x,x,1,-15%
Nc1ccc(CCc2nc3ccccc3o2)cc1,u,0%,6%,-2,2.8µM*
Cc1ccc(SCCN2CCC(C(C)(C)C)CCC2=O)cc1 (configuration not stated),6%,-4%,9%,-4,u
O=C(Oc1ccc(N(C(=O)c2ccncc2)S(=O)(=O)c2ccc(Cl)cc2)cc1)c1ccncc1,-8%,0%,4%,1,-17%
NC(=O)C1CCN(c2nc(-c3cccs3)cs2)CC1,x,x,x,1,1.3µM*
Cc1ccc(CNC(=O)Nc2cc(C(=O)NCc3ccc(C(C)C)cc3)ccc2N2CCCC2)cc1,x,x,27%,x,x
C[C@]12C(=O)N(c3ccc(F)cc3)C(=O)N1[C@@H]1c3ccccc3OC[C@@H]1[C@H]2c1ccccc1,12%,3%,20%,1,0%
O=C(CCS(=O)(=O)c1ccccc1)Nc1cccc(-c2nc3ccccc3s2)c1,-11%,40µM*,0%,-3,-63%
